Screening data deposited in PubChem BioAssay by National Center for Advancing Translational Sciences (NCATS).
Pf growth 48h – P. falciparum growth inhibition at 48 hours (one generation); P. falciparum luciferase growth in erythrocytes, 48 h; Potency, µM (doses to about 28.7 µM), without a hit: top-dose activity change, negative = inhibition, most hits filed as inhibitors; hit rate 5.9% among 310,000
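First compound was added to culture medium, then infected red cells at 0.1% parasitemia and 2% hematocrit (final). After incubation at 37 C under 5% CO2, luciferase detection reagent was dispensed and light output recorded.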
HCV inhibitor – blocks hepatitis C virus. AID 651820. Potency, µM (doses to about 41.8 µM), for the others: top-dose activity change, negative = inhibition, usual class: inhibitors. Huh7.5.1 HCVcc-Cre infection, luciferase reporter, 44 h. hit rate 3.4% among 340,000
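Cells (1,000/well) were plated 4 h before compound, then infected with HCVcc-Cre virus (~0.5 moi). After 44 h further culture, infection was read as luciferase luminescence following a 15 min substrate incubation at room temperature.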
AmpC inh detg – AmpC beta-lactamase inhibition with detergent present | P00811 | AmpC hydrolysis of nitrocefin, absorbance 480 nm, 0.01% Triton | Potency, µM (highest dose often 114 µM), inactives show at the top dose activity change, negative = inhibition, hits mostly inhibitors | hit rate 0.041% among 370,000;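 also: 0% = no-compound wells and -100% = no-enzyme wells; nearly all actives have a fitted effect of over 25% in size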
Target sequence (P00811 whole entry, looked up): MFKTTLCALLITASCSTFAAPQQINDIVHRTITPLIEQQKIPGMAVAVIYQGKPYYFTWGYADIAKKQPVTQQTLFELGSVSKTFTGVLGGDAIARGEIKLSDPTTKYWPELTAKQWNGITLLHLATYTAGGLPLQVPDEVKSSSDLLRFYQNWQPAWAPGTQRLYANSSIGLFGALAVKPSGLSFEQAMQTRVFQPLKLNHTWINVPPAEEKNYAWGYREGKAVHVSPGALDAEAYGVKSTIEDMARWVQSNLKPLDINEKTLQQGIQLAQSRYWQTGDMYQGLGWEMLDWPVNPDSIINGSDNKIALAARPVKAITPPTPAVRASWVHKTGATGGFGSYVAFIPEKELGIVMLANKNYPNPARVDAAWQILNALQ
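20 mM phosphate pH 7.0 + 0.01% (detergent screen) or 0.0001% Triton X-100; 5.3 nM AmpC reagent; cpd preinc 15 min RT; nitrocefin (800 uM stock) to start; A480 q20 s × 4 min; Activity was normalised to no-enzyme and no-compound control wells.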
AMA1-RON2 inh – inhibitors of Plasmodium falciparum AMA1-RON2 interaction; AlphaScreen AMA1-biotinylated RON2 peptide binding; hit rate 0.2% among 360,000; Potency, µM (top dose mostly 58.2 µM), for inactives: at the highest dose activity change, negative = inhibition, hits mostly inhibitors; AID 720542;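 also: 0% = vehicle wells and -100% = peptide control; nearly all actives have a fitted effect of over 45% in size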
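AMA1 (3D7) with his tag at 25 nM final met compounds first, then biotinylated RON2 peptide at 25 nM; detection used donor plus acceptor beads, 10 µg/mL apiece, read by AlphaScreen after 30 min at room temperature.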
Pf growth 96h – P. falciparum growth inhibition at 96 hour, primary screen for plastid delayed-death inhibitors | Potency, µM (top dose mostly 28.7 µM), for the others: top-dose activity change, negative = inhibition, hits mostly inhibitors | AID 504834 | hit rate 6.9% among 320,000 | P. falciparum luciferase reporter growth, 96 h
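Cell-based qHTS: luciferase-tagged P. falciparum in erythrocytes (2% hematocrit, 0.05% parasitemia final) incubated with compounds for 96 hours, 37 C, 5% CO2; luciferase detection reagent then added and luminescence measured.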
AmpC no deterg – blocks E. coli AmpC beta-lactamase in detergent-free assay; hit rate 0.52% among 330,000; AmpC nitrocefin hydrolysis, absorbance 480 nm, 0.0001% Triton; Potency, µM (top dose mostly 57.1 µM), for the others: top-dose activity change, negative = inhibition, actives largely listed as inhibitors; P00811;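 also: plate controls were no compound for no effect and no enzyme for full effect; nearly all actives have a fitted effect of over 20% in size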
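AmpC (5.3 nM in the dispensed reagent) in 20 mM phosphate pH 7.0 with 0.01% (detergent screen) or 0.0001% Triton X-100 was preincubated with compounds for 15 min at room temperature. Nitrocefin was then added from an 800 uM solution, and hydrolysis was followed at 480 nm.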
* hit, by the source's call; ? = inconclusive; · = no result given; [ ] = remark or other dose. The list is not random: actives were taken first. Their share in the collection is about 11%. Calls follow the shape of the dose curve; as a rule, active = well fitted curve in the direction sought with a large enough effect; inconclusive = small, poorly fitted or top-dose-only effect, or another doubt; inactive = no such curve, though single readings can be large; an effect the other way counts as inactive or inconclusive. Unless noted, % is scaled to controls: 0 for no effect and ±100 for the full control effect; potency is read from the fitted curve at half-maximal effect.

SMILES	Pf growth 48h	HCV inhibitor	AmpC inh detg	AMA1-RON2 inh	Pf growth 96h	AmpC no deterg
CC(C)(C)c1ccc(N2C(=O)CSC2c2cccnc2)cc1 (centres undefined)	1.2µM*	-7%	5%	-24%	?	-1%
COc1ccc(CNC(=O)c2cc3ccccn3n2)c(OC)c1	·	·	3%	·	·	·
COC(=O)c1cc(Nc2cc(C)c3c(O)cccc3n2)cc(C(=O)OC)c1	9.3µM*	?	0%	-4%	?	-40%
O=C(CCC1CCCCC1)NCCN1C2=NC[C@H](Cc3ccccc3)N2C[C@H]1Cc1ccc(O)cc1	?	42%[8.37 µM]	8%	-1%	4.7µM*	9%
CCc1ccccc1NC(=O)C(=O)NCCc1sc(-c2cccc(C)c2)nc1C	·	·	1%	·	·	·
COC(=O)c1ccccc1NC(=O)Cn1nc(C(F)(F)F)c2c1CCCC2	·	·	-3%	·	·	·
CC(C)Oc1ccc(S(=O)(=O)N2CCOCC2)cc1NC(=O)C1COc2ccccc2O1 (centres undefined)	12µM*	?	9%	-9%	12µM*	45%
COC(=O)c1ccccc1NC1c2ccccc2C(=O)N1c1cccnc1 (centres undefined)	?	-1%	?	47%	-14%	7.1µM*
COc1ccc(CNC(=O)Cn2nc(C(F)(F)F)cc2C)cc1	0%	3%	5%	1%	13µM*	-6%
COc1cc2c(cc1OC)C(SC)=NC1(CCCC1)C2	10µM*	?	-9%	-18%	-23%	26%
CCOC(=O)C1CCN(C(=O)CCc2c(C)nc3c(-c4ccc(F)cc4)c(C)nn3c2C)CC1	·	12%	?	17%	10µM*	26%
COc1ccc(NC(=O)CN(c2ccccc2F)S(=O)(=O)c2ccc(C)cc2)c(OC)c1	?	11µM*	-14%	-1%	1%	10%
Cc1cccn2c(=O)c(/C=C3\SC(=S)NC3=O)c(NCCCN3CCOCC3)nc12	13µM*	2%	0%	6%	?	-11%
CCOC(=O)c1nc(Nc2cc(Cl)ccc2OC)c2ccccc2n1	4%	13µM*	5%	9%	0%	156%
O=C(Cn1ccc2ccccc2c1=O)NCCC(=O)N1CCN(c2cccc(Cl)c2)CC1	·	-29%	3%	-2%	7.4µM*	152%
CN(c1ccc(Cl)cc1)S(=O)(=O)c1nnc(NC(=O)C2CCCCC2)s1	·	·	9%	·	·	·
CCN(c1ccccc1)S(=O)(=O)c1ccc(C(=O)Nc2cccc(C)n2)cc1	9.3µM*	11µM*	-9%	1%	?	1%
O=C(NCc1ccccc1)c1csc(-c2cccnc2)n1	9.3µM*	-8%	2%	14%	31%	-8%
COc1ccc(CN2CCNC(=O)C2CC(=O)NC2CCCCCCC2)cc1OC (centres undefined)	12µM*	4%	1%	4%	-8%	45%
Cc1ccc2nc(-c3ccc(Cl)c(NC(=O)COc4cccc(C)c4C)c3)oc2c1	·	·	-1%	·	·	·
COc1ccc(CNC(=O)C(=O)NCC(c2ccco2)S(=O)(=O)c2ccc(Cl)cc2)cc1 (centres undefined)	·	·	-1%	·	·	·
Cc1ncc(CO)c(/C=N/NC(=O)c2cc(O)c(O)c(O)c2)c1O	2.6µM*	·	-3%	·	?	-24%
CC1CCCCC1NC(=O)c1cccc(S(=O)(=O)N2CCN(Cc3ccccc3)CC2)c1 (centres undefined)	17µM*	?	0%	0%	15µM*	15%
CC(C)CCNC(=O)CCC(=O)NNc1nc2ccccc2c2nc(-c3ccccc3)nn12	15%	-24%	21%	96%	10µM*	-9%
CC1CCN(C(=O)c2cc(Cl)ccc2NC(=O)c2ccco2)CC1	6%	-13%	?	3%	2.3µM*	25%
SMILES	Pf growth 48h	HCV inhibitor	AmpC inh detg	AMA1-RON2 inh	Pf growth 96h	AmpC no deterg
CCc1ccc(S(=O)(=O)c2nnn3c2nc(NC(C)C)c2cc(Cl)ccc23)cc1	·	·	4%	·	·	·
COc1ccc(CSC(=N)N)cc1[N+](=O)[O-]	·	?	1%	-10%	2%	-5%
COc1cc2c(cc1NC(=O)/C=C/c1ccc([N+](=O)[O-])cc1)oc1ccccc12	31%	-28%	-3%	4%	29%	-18%
O=C(NCCc1ccc(Cl)cc1)c1ccc(Cn2c(=O)c3cccn3c3cccnc32)cc1	·	·	-2%	·	·	·
COC(=O)c1ccc(Nc2nnc(-c3ccc(C)c(S(=O)(=O)N4CCN(C)CC4)c3)c3ccccc23)cc1	·	·	6%	·	·	·
Nc1nn(-c2ccccc2)nc1C(=O)OCc1c(F)cccc1Cl	·	·	-1%	·	·	·
COc1ccc(NC(=O)CN2CCC(n3c(C)nc4cc(F)ccc43)CC2)c(OC)c1	?	19%	-3%	12%	4%	64%
COc1cc(/C=N/c2oc(C)c(C)c2C#N)cc(Br)c1O	11%	12%	?	10%	-28%	-11%
COc1ccc(Nc2nc(N3CCOCC3)nc(N3CCOCC3)n2)cc1Cl	-28%	10µM*	?	-1%	8%	-14%
O=C(Cn1c(=O)nc(-c2ccccc2)c2cc(Cl)ccc21)NCCCc1ccccc1	·	·	8%	·	·	·
Oc1cc2cc(CCN3CCN(c4nsc5ccccc45)CC3)c(Cl)cc2[nH]1	13µM*	·	·	·	11µM*	·
O=C(Nc1ccccc1C(=O)N1CCOCC1)c1noc2c1CCCC2	14%	13%	?	6%	·	-19%
Cc1cc(C)nc(SCC(=O)Nc2ccnc3ccccc23)n1	21%[5.75 µM]	1.8µM*	2%	6%	139%	-16%
CCSc1ccc([C@@H]2[C@@H]3C(=O)N(CC)C(=O)[C@@H]3[C@]3(C(=O)OC)CCCCN23)cc1	-91%	0.71µM*	-5%	-15%	-100%	158%
Cc1ccc(C(=O)Nc2ccc(NC(=O)c3ccccc3Cl)c(C)c2)cc1	·	·	·	-3%	·	·
C=CCNC(=O)CC(=O)N/N=C/c1ccc(F)cc1	33%	3%	-15%	6%[2.32 µM]	-11%	0%
CN1CCN(NC(=O)COc2cccc(C(F)(F)F)c2)CC1	4%	-19%	-17%	-20%	?	-7%
C/C(=N/NC(=O)c1cc(O)c(O)c(O)c1)c1ccc([N+](=O)[O-])cc1	9.3µM*	-20%	?	?	33%	-26%
CCCCCCSc1ccc([C@@H]2[C@H]3C(=O)N(C)C(=O)[C@H]3[C@]3(C(=O)OC)CCCCN23)cc1	13µM*	?	-5%	-11%	12µM*	92%
